# From the supplement of paper PMC6555819
# Tested on: VDR:RXRa (NR concentration 270 nM, RXRa partner concentration 90 nM)
# Assay: PBM binding z-score (relative to random genomic background probes); higher = stronger binding; sequences stand for … in GC…GCGATTGACAGCGTAGAATGAAGG
# Method: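 Protein-binding microarray (Agilent 4x180K custom design, double-stranded 60-nt probes: 5' GC cap, 34-nt variable region, 24-nt constant primer region; full probe sequence given). Purified or IVT nuclear receptor:RXRα heterodimers (3:1 NR:RXRα, mostly 270:90 nM) or homodimers were incubated for 1 h in PBS with 2% milk and no ligand, then detected with Alexa488 antibodies. Fluorescence from o1-orientation probes (~5 replicates averaged) was converted to z-scores against 500 random hg19 background probes. Variable regions are seed direct-repeat (DR0–DR5) sites, all their single-nucleotide variants and half-site ablations.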
row,Sequence,PBM binding z-score
1,TGAATGAGGTTAAAGAGCAGGGAACGTGGCGTCG,1.4
2,TCGAGTAGGTTACCAATGGGGCATTCACCTTTCT,0.284
3,GCGACTGGGGCAGCAGCAGGTTACCATAACTTAA,-0.465
4,ACACGGAGGACAAAGGTCAGAGCTACGCCAGTGA,3.46
5,CCGACTGGGGCAAGGTTAACATAACGCACAGCCA,0.295
6,TCGAGTAGGTTAGGGGCAGTCAGAATGGCGTCGA,0.0468
7,CTTAGCAGGCCAGGGTCACTCAAGCATTTCGCTT,2.67
8,ACAGACAGGTGAGTGAACGTAACTCAGCTGGACG,-0.318
9,CCTAGTTTGTCAAGGTCACACACGCTATAGGTAC,4.46
10,TCGCGGAGGACACGAAAGGTCAGAGCTCGACATC,3.13
11,TCTAGTTGGTCACGGAAGTCACACACGACGGGTA,0.891
12,GCTCGGAGGACATGGTCAGAGCTTTGTCCGTAGA,-0.753
13,TCGAGTAGGTGAGTCGGGGCATTCAGCCAACATA,1.68
14,TAGCCTAGATCATGCGGGCCAGTATAGTGTCGGC,-1.11
15,GCTAGCAGGCCATTTGGGTCTCTCAATGACGGGC,-0.594
16,CCTCGGATGACAACAGGAGGTCAGAGCTGCCAGA,1.55
17,GATTCAGGGTCAAGGCCAGAGTACGCGTATTGAT,4.89
18,TCTAGTTGGTCAAAGGTCACACATTCGAAATGCG,5.09
19,TCATATAGGTAAACAGGTGAAAGGCCGTAAGTTA,0.988
20,CAAACTAGGTCAAAGGTCAAAGTCGAGCCAACCA,6.72

row,Sequence,PBM binding z-score
1,GCTTGTAGATCCAGGTTAAGAAAGACTAAGCTAA,-0.307
2,TCTATTAGTTCAAGGGCAACCGACGAGTCCGTTT,2.38
3,CAAACTAGTTCAAGGTCAAAGTCGGTTTGTGCCA,4.92
4,GCTTGTAGATCAACGTTAAGAAAGACTAAGCTAA,-0.456
5,AGCGAAAGGTCGTGAGGTGAGTATACAGAAAGGC,3.51
6,TTACCAAGGTGAGCTGGGGTCGTTGATCCAACTC,4.15
7,CCTTACGGGTCACGAGGTTATACCACGACGAGCG,5.37
8,CAAACTAGGTCACAGAGGTCCAAGTCCGTGCGTA,5
9,AATACAGGGTCATCGTAGGCCGGAGTACGCACAG,4.89
10,TCTATTAGTTGATCAGGGCAACCGAAACAGCGGA,0.669
11,CGAACTAGATCATTGACAGGACAGTGAATAGTAA,0.158
12,TTACCAAGGGGAAAGGTCGTTGATGCACGCCTTG,1.98
13,CCTATTGGGCCATCAGGTCATTGATATCAACGTT,2.12
14,TCAGACAGGTGAAGGTAACTCATGTACGCAGTCG,0.532
15,GGAACGAGGGCAAGTTGATGGCAGAGTTTGATGG,0.912
16,CGTCAAAATTCAACTAAGGTAACGTAAAGCACGC,0.298
17,AGTCAAAGTTCACTAGTTAACGTAAGATTCAGCT,3.88
18,ATCTCTAGGTAAAGATAGTTCAGTAAATGCAAAT,1.22
19,CCTTACGGGTCATTGACAGGTTATAGCATTTGGA,4.11
20,GCTGATAGGTCAACTGATGGTCAGCTAAAGCTCG,2.69
